# Records with an inconclusive call do not appear. The source made the active and inactive calls. Calls follow the shape of the dose curve; as a rule, active = well fitted curve in the direction sought with a large enough effect; inconclusive = small, poorly fitted or top-dose-only effect, or another doubt; inactive = no such curve, though single readings can be large; an effect the other way counts as inactive or inconclusive.
# Tests used:
# [1] = qHTS of pediatric cancer cell lines to identify multiple opportunities for drug repurposing: Primary screen for TC32 cells (AID 1347089); conditions: TC32 Ewing sarcoma viability, CellTiter-Glo luminescence, 48 h; series mostly up to 45.8 µM; also: nearly all actives have a fitted effect of over 60% in size
# How it was run: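 Measured quantity: luminescence from CellTiter-Glo, reflecting metabolically active TC32 cells following 48 h of compound. Curves came straight from multi-point titrations, with 8 or 11 points in primary and 11 in confirmatory screening.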
# [2] = qHTS of pediatric cancer cell lines to identify multiple opportunities for drug repurposing: Primary screen for DAOY cells (AID 1347090); conditions: DAOY medulloblastoma viability, CellTiter-Glo luminescence, 48 h; series mostly up to 46 µM; also: nearly all actives have a fitted effect of over 55% in size
# How it was run: (§1)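 Cell viability, CellTiter-Glo luminescence; 500-1,000 cells/well, 8- or 11-point titration, 48 h compound exposure at 37 degrees C, 5% CO2. Controls: DMSO neutral, bortezomib 2.3 µM final as positive.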
# [3] = qHTS of pediatric cancer cell lines to identify multiple opportunities for drug repurposing: Primary screen for SJ-GBM2 cells (AID 1347091); conditions: SJ-GBM2 viability, CellTiter-Glo luminescence, 48 h; series mostly up to 46 µM
# How it was run: as §1
# [4] = qHTS of pediatric cancer cell lines to identify multiple opportunities for drug repurposing: Primary screen for A673 cells (AID 1347092); conditions: A673 Ewing sarcoma viability, CellTiter-Glo ATP luminescence, 48 h; series mostly up to 46 µM; also: nearly all actives have a fitted effect of over 45% in size
# How it was run: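 Cells are plated, rested 5 h, dosed by pintool, incubated 48 h, then lysed with CellTiter-Glo and read by luminescence. DMSO is the neutral control; bortezomib at 2.3 uM final is the positive control.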
# [5] = qHTS of pediatric cancer cell lines to identify multiple opportunities for drug repurposing: Primary screen for SK-N-MC cells (AID 1347093); conditions: SK-N-MC viability, CellTiter-Glo luminescence, 48 h; series mostly up to 46 µM
# How it was run: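 Metabolically active cells were quantified by ATP-dependent luminescence (CellTiter-Glo, 15 min at room temperature) following 48 h treatment. Cells had been plated at 500-1,000 per well and settled for 5 h beforehand.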
# [6] = qHTS of pediatric cancer cell lines to identify multiple opportunities for drug repurposing: Primary screen for BT-37 cells (AID 1347094); conditions: BT-37 viability, CellTiter-Glo luminescence, 48 h; series mostly up to 57.3 µM
# How it was run: (§2)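 Cells seeded at 500-1,000 cells/well in growth media, rested 5 hours at 37 degrees C, 5% CO2, then dosed; MIPE compounds at 11-point (from 0.78 nM) and NPC at 8-point (from 0.59 nM) final concentrations. Viability by CellTiter-Glo luminescence after 48 hours.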
# [7] = qHTS of pediatric cancer cell lines to identify multiple opportunities for drug repurposing: Primary screen for NB-EBc1 cells (AID 1347095); conditions: NB-EBc1 neuroblastoma viability, CellTiter-Glo luminescence, 48 h; series mostly up to 46 µM
# How it was run: as §2
# [8] = qHTS of pediatric cancer cell lines to identify multiple opportunities for drug repurposing: Primary screen for Saos-2 cells (AID 1347097); conditions: Saos-2 viability, CellTiter-Glo ATP luminescence, 48 h; series mostly up to 46 µM; also: nearly all actives have a fitted effect of over 40% in size
# How it was run: as §2
# [9] = qHTS of pediatric cancer cell lines to identify multiple opportunities for drug repurposing: Primary screen for SK-N-SH cells (AID 1347098); conditions: SK-N-SH viability, CellTiter-Glo luminescence, 48 h; series mostly up to 57 µM; also: nearly all actives have a fitted effect of over 65% in size
# How it was run: (§3)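 Cells (500-1,000/well) rested 5 h, then received compounds for 48 h; metabolically active cells were measured by CellTiter-Glo luminescence. Final concentrations spanned up to 46 µM (MIPE, 11-point) or 0.59 nM-46 µM (NPC, 8-point) in primary screens, 11-point in follow-ups.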
# [10] = qHTS of pediatric cancer cell lines to identify multiple opportunities for drug repurposing: Primary screen for NB1643 cells (AID 1347099); conditions: NB1643 neuroblastoma viability, CellTiter-Glo luminescence, 48 h; series mostly up to 46 µM; also: nearly all actives have a fitted effect of over 50% in size
# How it was run: as §2
# [11] = qHTS of pediatric cancer cell lines to identify multiple opportunities for drug repurposing: Primary screen for Rh18 cells (AID 1347102); conditions: Rh18 rhabdomyosarcoma viability, CellTiter-Glo luminescence, 48 h; series mostly up to 46 µM; also: nearly all actives have a fitted effect of over 65% in size
# How it was run: as §3
# [12] = qHTS of pediatric cancer cell lines to identify multiple opportunities for drug repurposing: Primary screen for LAN-5 cells (AID 1347100); conditions: LAN-5 neuroblastoma viability, CellTiter-Glo luminescence, 48 h; series mostly up to 46 µM
# How it was run: as §3
# [13] = NS1 protein of Zika virus - qHTS assay to identify small molecule inhibitors in human HEK 293 cells (AID 1347053); conditions: HEK293 ZIKV MR766 infection, NS1 TR-FRET, 24 h; series mostly up to 46.1 µM; also: nearly all actives have a fitted effect of over 55% in size
# How it was run: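 HEK 293 cells pretreated with compound for 1 h, then infected with ZIKV MR766 (MOI 0.5) for 24 h at 37 C. NS1 detected by TR-FRET with two anti-NS1 antibodies; normalized to uninfected (0%) and infected (100%) wells.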
# [14] = qHTS of pediatric cancer cell lines to identify multiple opportunities for drug repurposing: Primary screen for BT-12 cells (AID 1347101); conditions: BT-12 viability, CellTiter-Glo luminescence, 48 h; series mostly up to 57.3 µM; also: nearly all actives have a fitted effect of over 25% in size
# How it was run: as §3
# [15] = qHTS of pediatric cancer cell lines to identify multiple opportunities for drug repurposing: Primary screen for U-2 OS cells (AID 1347096); conditions: U-2 OS viability, CellTiter-Glo luminescence, 48 h; series mostly up to 46 µM; also: nearly all actives have a fitted effect of over 50% in size
# How it was run: as §3
# Potency is read from the fitted curve at half-maximal effect.
SMILES,Potency [1],Potency [2],Potency [3],Potency [4],Potency [5],Potency [6],Potency [7],Potency [8],Potency [9],Potency [10],Potency [11],Potency [12],Potency [13],Potency [14],Potency [15]
FC(F)(F)c1ccc(Nc2nc3ccc(Oc4ccnc(-c5ncc(C(F)(F)F)[nH]5)c4)cc3[nH]2)cc1,inactive,18.7 µM (active),16.6 µM (active),14.8 µM (active),4.18 µM (active),13.7 µM (active),20.9 µM (active),7.43 µM (active),5.41 µM (active),16.6 µM (active),inactive,–,–,–,–
O=C(Nc1nnc(-c2ccco2)o1)c1cc(-c2ccccc2)nc2ccccc12,–,14.8 µM (active),7.43 µM (active),–,11.8 µM (active),27.3 µM (active),8.33 µM (active),–,30.4 µM (active),10.5 µM (active),–,20.9 µM (active),–,–,–
C=CC(=O)N1CCc2ccc(-n3c(=O)ccc4cnc5ccc(-c6cnn(C)c6)cc5c43)cc21,9.3 µM (active),5.9 µM (active),–,5.9 µM (active),1.48 µM (active),6.11 µM (active),3.72 µM (active),–,8.57 µM (active),2.35 µM (active),8.33 µM (active),2.35 µM (active),2.96 µM (active),6.11 µM (active),–
CC(N[C@H]1CCCC[C@H]1NC(=O)c1ccc(Cl)cc1)c1cccc2ccccc12 (stereo partly drawn),–,0.0296 µM (active),–,0.743 µM (active),0.0209 µM (active),1.53 µM (active),–,0.0662 µM (active),4.82 µM (active),0.418 µM (active),–,2.96 µM (active),inactive,1.37 µM (active),inactive
Cn1cc(C2=C(c3c4n(c5ccccc35)CCC(CN)C4)C(=O)NC2=O)c2ccccc21 (stereo not drawn),–,–,14.8 µM (active),5.9 µM (active),–,27.3 µM (active),–,–,24.1 µM (active),26.4 µM (active),–,26.4 µM (active),13.2 µM (active),27.3 µM (active),–
CC(=O)ON=C1C(c2c(O)[nH]c3cc(Br)ccc23)=Nc2ccccc21,–,–,2.96 µM (active),–,0.0118 µM (active),–,5.26 µM (active),11.8 µM (active),–,16.6 µM (active),–,–,–,19.3 µM (active),–
NC(=NCCCCCCN=C(N)N=C(N)Nc1ccc(Cl)cc1)N=C(N)Nc1ccc(Cl)cc1,–,5.9 µM (active),13.2 µM (active),2.96 µM (active),2.09 µM (active),–,26.4 µM (active),18.7 µM (active),21.5 µM (active),5.26 µM (active),20.9 µM (active),–,–,13.7 µM (active),inactive
N#Cc1c(C2CCNCC2)cc(-c2c(O)cccc2OCC2CC2)nc1N,–,–,–,18.7 µM (active),1.05 µM (active),–,18.7 µM (active),–,21.5 µM (active),–,–,–,inactive,–,inactive
COc1cc(CCc2cc(NC(=O)c3ccc(N4C[C@@H](C)N[C@@H](C)C4)cc3)n[nH]2)cc(OC)c1,–,–,13.2 µM (active),14.8 µM (active),–,27.3 µM (active),14.8 µM (active),–,6.07 µM (active),–,5.9 µM (active),4.18 µM (active),–,27.3 µM (active),23.5 µM (active)
CN1CCc2c(c3ccccc3n2Cc2ccc(C(=O)NO)cc2)C1,–,3.72 µM (active),23.5 µM (active),5.9 µM (active),2.96 µM (active),30.6 µM (active),20.9 µM (active),18.7 µM (active),24.1 µM (active),16.6 µM (active),18.7 µM (active),16.6 µM (active),–,–,23.5 µM (active)
CC(O)(C#Cc1ccc2c(c1)N(c1nc(N)ncc1Cl)CC2)c1nccs1 (stereo not drawn),inactive,7.43 µM (active),13.2 µM (active),5.9 µM (active),2.35 µM (active),–,inactive,–,21.5 µM (active),16.6 µM (active),inactive,–,–,–,inactive
CCN(CC)CCCCNc1ncc2c(n1)N(C)C(=O)N(c1c(Cl)c(OC)cc(OC)c1Cl)C2,23.4 µM (active),–,14.8 µM (active),18.7 µM (active),13.2 µM (active),–,–,inactive,6.81 µM (active),16.6 µM (active),11.8 µM (active),20.9 µM (active),–,17.2 µM (active),inactive
Cc1cnc(NC(=O)Nc2cc(Br)c(C)cc2OC[C@@H]2CNCCO2)cn1,–,–,1.18 µM (active),–,0.166 µM (active),–,1.05 µM (active),–,inactive,–,inactive,1.87 µM (active),6.62 µM (active),inactive,–

# From PubChem BioAssay (NCATS)
